# Measured values reported in the supplement of paper PMC13380429.
# Test system: Vero E6 infected with SARS-CoV-2
# Assay: morphology score (similarity to uninfected cells); higher = more like uninfected cells
# Conditions: 24 h
row,SMILES,morphology score
1,CN(C)C/C=C/C(=O)Nc1ccc(C(=O)Nc2cccc(Nc3ncc(Cl)c(-c4c[nH]c5ccccc45)n3)c2)cc1 (10 µM),-0.108
2,O=C(CCc1ccc(O)cc1)c1c(O)cc(O)cc1O [phloretin] (10 µM),0.241
3,CNCCN(C)Cc1c[nH]nc1-c1ccc(O[C@H]2C[C@H](OCCC3CCOCC3)C2)cc1 (10 µM),-0.0509
4,Cc1cnc(Nc2ccc(OCCN3CCCC3)cc2)nc1Nc1cccc(S(=O)(=O)NC(C)(C)C)c1 [fedratinib] (0.833333 µM),-0.054
5,COC(=O)[C@@H](N)CS [mecysteine] (10 µM),-0.052
6,CCC(Cc1c(I)cc(I)c(N)c1I)C(=O)O (centres undefined) [iopanic-acid] (10 µM),-0.136
7,COc1c(OCCCN2CCOCC2)ccc2c1N=C(NC(=O)c1cnc(N)nc1)N1CCN=C21 [copanlisib] (0.833333 µM),-0.0397
8,CC(=O)N(CC(O)CN(C(C)=O)c1c(I)c(C(=O)NCC(O)CO)c(I)c(C(=O)NCC(O)CO)c1I)c1c(I)c(C(=O)NCC(O)CO)c(I)c(C(=O)NCC(O)CO)c1I (centres undefined) [iodixanol] (10 µM),-0.0966
9,CO[C@@H]1COCC[C@@H]1N[C@@H]1CC[C@@](C(=O)N2CCc3ncc(C(F)(F)F)cc3C2)(C(C)C)C1 (10 µM),-0.21
10,OC[C@@H](O)[C@@H](O)CO [erythritol] (10 µM),0.135
11,OC(c1ccc(-c2ccc(CN3CCN(Cc4ccncc4)CC3)cc2)c(F)c1)(C(F)(F)F)C(F)(F)F (10 µM),-0.228
12,CCOC(=O)NNc1ccc(N(CC)CC(C)O)nn1 (centres undefined) [cadralazine] (10 µM),0.0865
13,CN(CCOP(=O)(O)O)C(=N)N [creatinol-phosphate] (10 µM),0.077
14,CN1CCC(OC(c2ccccc2)c2ccccc2)CC1 [diphenylpyraline] (10 µM),0.291
15,CN(C)CCCC1(c2ccc(F)cc2)OCc2cc(C#N)ccc21 (centres undefined) [citalopram] (10 µM),-0.167
16,COc1ccncc1C(=O)NC(=O)Nc1ccc(-c2ccccc2)c(C(F)(F)F)c1 [S1P1-agonist-III] (10 µM),-0.0188
17,CC(=O)N[C@@H](Cc1ccc(O)cc1)C(=O)O [N-acetyl-tyrosine] (10 µM),-0.058
18,CC(C)(C)Sc1c(CC(C)(C)C(=O)O)n(Cc2ccc(Cl)cc2)c2ccc(OCc3ccc4ccccc4n3)cc12 [quiflapon] (10 µM),-0.04
19,CC(Cc1ccccc1)NCCC(c1ccccc1)c1ccccc1 (centres undefined) [prenylamine] (10 µM),0.878
20,O=C(c1ccc(Nc2nccc(-c3cc4ccccc4s3)n2)cc1)N1CCC(N2CCCC2)CC1 (0.833333 µM),0.629

row,SMILES,morphology score
1,Cc1cc(C(=O)N2Cc3cnn(C)c3Nc3ccccc32)ccc1CNC(=O)N1CCC[C@H]1C(=S)N1CCCN(C)CC1 (10 µM),0.0545
2,CC(C)OC(=O)C(C)(C)Oc1ccc(C(=O)c2ccc(Cl)cc2)cc1 [fenofibrate] (10 µM),0.0415
3,O=C(OCC(O)CO)c1ccccc1Nc1ccnc2c(C(F)(F)F)cccc12 (centres undefined) [floctafenine] (10 µM),-0.157
4,CCCCCCC[N+](CC)(CC)CCCCc1ccc(Cl)cc1 [clofilium] (10 µM),0.0344
5,OCCCNc1ccccc1 [3-anilinopropan-1-ol] (10 µM),-0.164
6,CC(=O)Nc1ccc(NC(=S)NC(=O)c2ccc(C(C)(C)C)cc2)cc1 [tenovin-1] (10 µM),-0.0316
7,Cc1cc(O)cc2c1O[C@](C)(CCC[C@H](C)CCC[C@H](C)CCCC(C)C)CC2 [D-delta-tocopherol] (10 µM),-0.14
8,O=C1Nc2ccc(Cl)c3c2C1(CCCCN1CC=C(c2ccc(Cl)cc2)CC1)CCC3 (centres undefined) (0.833333 µM),0.0484
9,Oc1cc(O)cc(O)c1 [phloroglucin] (10 µM),-0.0825
10,C[C@@H](N)[C@H]1CC[C@H](C(=O)Nc2ccncc2)CC1 (10 µM),0.243
11,C#C[C@]1(O)CC[C@H]2[C@@H]3CCC4=CC(=O)CCC4=C3C=C[C@@]21CC [gestrinone] (10 µM),0.0853
12,CC[C@@H](C)N(C)C(=O)c1cc2ccccc2c(-c2ccccc2Cl)n1 (10 µM),-0.122
13,COc1ccc2c(C)nc(Nc3nc(C)c(C)c(O)n3)nc2c1 [madrasin] (10 µM),0.0439
14,Oc1cc2c(cc1O)CN(C(=S)NCCc1ccc(Cl)cc1)CCC2 [capsazepine] (10 µM),-0.103
15,O=C(O)c1cc(O)c(O)c(O)c1 [gallic-acid] (10 µM),-0.19
16,Cc1ccc(C(=O)N(CCCN)[C@@H](c2nc3cc(Cl)ccc3c(=O)n2Cc2ccccc2)C(C)C)cc1 [ispinesib] (0.833333 µM),-0.37
17,N[C@@H]1CN(c2c(F)cc3c(=O)c(C(=O)O)cn([C@@H]4C[C@@H]4F)c3c2Cl)CC12CC2 [sitafloxacin] (10 µM),-0.0334
18,N#Cc1cccc(-c2nc(-c3cccnc3)no2)c1 (10 µM),0.143
19,C#C[C@]1(O)CC[C@H]2[C@@H]3CCc4cc(OC5CCCC5)ccc4[C@H]3CC[C@@]21C [quinestrol] (10 µM),-0.0318
